BAZ2B inh: inhibitors of human BAZ2B bromodomain; Q9UIF8; AlphaScreen BAZ2B-H3K14Ac peptide displacement; Potency, µM (titrated, usually from 114 µM), usual class: inhibitors; hit rate 4.4% among 360,000; also: nearly all actives have a fitted effect of over 60% in size
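Multi-concentration screen (max 110 uM) measuring displacement of acetylated histone H3 peptide from BAZ2B by AlphaScreen, using 50 nM protein, 50 nM peptide and 10 ug/mL streptavidin donor plus Ni-chelate acceptor beads.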
G9a inh: G9a (human) methyltransferase inhibition | Q96KQ7 | G9a H3K9 monomethylation, AlphaScreen, 2 h | Potency, µM (top dose mostly 102 µM), most hits filed as inhibitors | hit rate 8.8% among 350,000; also: nearly all actives have a fitted effect of over 75% in size
Target sequence (Q96KQ7 913-1193 limits assumed): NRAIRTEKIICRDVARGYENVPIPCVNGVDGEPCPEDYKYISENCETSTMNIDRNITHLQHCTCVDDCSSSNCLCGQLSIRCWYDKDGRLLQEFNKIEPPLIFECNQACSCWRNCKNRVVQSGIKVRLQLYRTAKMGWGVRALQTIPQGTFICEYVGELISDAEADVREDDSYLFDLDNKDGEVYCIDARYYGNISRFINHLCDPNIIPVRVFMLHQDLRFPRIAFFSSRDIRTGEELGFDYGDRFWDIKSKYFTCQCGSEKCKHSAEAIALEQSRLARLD
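Methyltransferase reactions run at room temperature for 2 h (20 nM enzyme, 500 nM biotin-H3K9 peptide, 20 uM SAM) after a 15 min compound preincubation; product detected by AlphaScreen beads and anti-H3K9me1 antibody.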
HP1b chromo inh: HP1-beta chromodomain-methylated histone interaction inhibition. P83916. Potency, µM (highest dose often 114 µM), usual class: inhibitors. hit rate 0.56% among 390,000. AID 540317. AlphaScreen HP1-beta / biotin-H3K9me3 peptide binding; also: nearly all actives have a fitted effect of over 70% in size
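Compound inhibition of the preformed complex between 50 nM HP1-beta and 50 nM biotinylated H3K9me3 peptide was read by AlphaScreen. Buffer was PBS pH 7.4 with 0.01% Tween-20. Incubations ran 30 min at room temperature, with 10 ug/mL donor/acceptor beads.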
VDR inhibitor: vitamin D3 receptor (human) inhibition; P11473; VDR-SRC2-3 peptide fluorescence polarization, 2 h; Potency, µM, actives largely listed as inhibitors; hit rate 0.93% among 400,000
Target sequence (P11473 whole entry, looked up): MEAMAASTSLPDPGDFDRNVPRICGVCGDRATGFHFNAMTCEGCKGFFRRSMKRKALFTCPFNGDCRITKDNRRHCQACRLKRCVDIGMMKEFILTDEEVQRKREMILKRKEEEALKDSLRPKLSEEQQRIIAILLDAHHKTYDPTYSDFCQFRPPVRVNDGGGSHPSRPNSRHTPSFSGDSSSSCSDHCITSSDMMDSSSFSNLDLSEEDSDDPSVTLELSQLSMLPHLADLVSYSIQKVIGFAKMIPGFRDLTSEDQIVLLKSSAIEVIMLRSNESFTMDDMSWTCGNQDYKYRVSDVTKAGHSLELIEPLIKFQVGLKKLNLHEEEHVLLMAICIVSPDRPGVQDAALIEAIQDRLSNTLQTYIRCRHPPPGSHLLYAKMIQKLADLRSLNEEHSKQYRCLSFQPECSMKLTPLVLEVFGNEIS
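FP read-out; VDR + SRC2-3 coactivator peptide; 23 nl compound by pintool; 2 h RT incubation; reagents held at 4 deg C, protected from light.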
PLK1 PBD block: blocks phosphopeptide binding to human PLK1 polo-box domain; Plk1 PBD binding of FITC phosphopeptide, fluorescence polarization; Potency, µM, most hits filed as inhibitors; AID 720504; hit rate 2.8% among 360,000; P53350; also: series mostly up to about 57 µM; nearly all actives have a fitted effect of over 65% in size
JMJD2A Tudor inh: inhibitors of human JMJD2A Tudor domain; O75164; AID 504339; Potency, µM (doses to about 114 µM), most hits filed as inhibitors; AlphaScreen JMJD2A-Tudor / H3K4me3 peptide binding; hit rate 4.4% among 390,000; also: nearly all actives have a fitted effect of over 50% in size
Large screens that a line does not name were inactive; ! = a repeat was not active. Hits are enriched below; roughly 11% of the tested compounds scored in any of these assays. Calls follow the shape of the dose curve; as a rule, active = well fitted curve in the direction sought with a large enough effect; inconclusive = small, poorly fitted or top-dose-only effect, or another doubt; inactive = no such curve, though single readings can be large; an effect the other way counts as inactive or inconclusive.

Cc1ccc2nc(N3C(=O)C(O)=C(C(=O)c4ccco4)C3c3cccs3)sc2c1 (stereo not drawn)	BAZ2B inh 45µM, G9a inh 25µM, VDR inhibitor inconclusive, PLK1 PBD block 27µM, JMJD2A Tudor inh 18µM
Cc1cc(CNC(=O)C(C)n2nc(C)c([N+](=O)[O-])c2C)c2ccccc2n1 (stereo not drawn)	none
CCCCC(=O)Nc1nnc(S(=O)(=O)N(CC)c2cc(C)cc(C)c2)s1	none (no result: PLK1 PBD block)
CC(OC(=O)c1cccs1)C(=O)NCc1ccco1 (stereo not drawn)	none
CCn1c(-c2ccc(C(C)(C)C)cc2)n[nH]c1=S	G9a inh 0.56µM, JMJD2A Tudor inh 45µM
CC(C)(C)c1ccc(-c2nc(N)nc(N)n2)cc1	none (no result: G9a inh)
CCCCc1cc(-c2n[nH]c(=S)o2)c2ccccc2n1	BAZ2B inh inconclusive, G9a inh 4.5µM, PLK1 PBD block inconclusive
CC(C)(C)c1ccc(C2=NC(=O)C(CC(=O)O)S2)cc1 (stereo not drawn)	BAZ2B inh inconclusive, G9a inh 50.1µM, VDR inhibitor 25.1µM, PLK1 PBD block 26.7µM
CC(=O)Nc1c(C)ccc2nsnc12	none
COCCCNC(=O)c1nn(C)c2c1CS(=O)(=O)c1ccccc1-2	none (no result: PLK1 PBD block)
COc1ccc(Br)cc1S(=O)(=O)Nc1ncccc1C	PLK1 PBD block 30µM, JMJD2A Tudor inh inconclusive (no result: G9a inh)
CCOc1ccc2nc(N3CCN(C(=O)CS(=O)(=O)c4ccc(F)cc4)CC3)sc2c1	none (no result: PLK1 PBD block)
CC(=O)c1sc(NC(=O)c2ccc(Br)o2)nc1C	BAZ2B inh inconclusive
O=S(=O)(c1cccnc1)N1CCn2cccc2C1c1ccccc1F (stereo not drawn)	BAZ2B inh inconclusive, G9a inh 44.7µM
CC(C)CNC(=O)C(=O)NNC(=O)c1ccco1	BAZ2B inh inconclusive, G9a inh 11µM
Cc1ccc(Cl)cc1NC(=O)CCc1c(C)nc2c3cccnc3nn2c1C	none (no result: PLK1 PBD block)
O=S(=O)(c1ccccc1)c1nnn2c1nc(NCc1ccc(F)cc1)c1sccc12	BAZ2B inh inconclusive (no result: PLK1 PBD block)
COc1ccc(C2CC(=O)n3nc(C45CC6CC(CC(C6)C4)C5)nc3S2)cc1OC (stereo not drawn)	G9a inh 11µM
CNC(=S)N(CCc1c(C)[nH]c2ccc(OC)cc12)Cc1cc(OC)c(OC)c(OC)c1	BAZ2B inh 44.7µM, G9a inh 50.1µM, JMJD2A Tudor inh inconclusive
CCOC(=O)CSc1nc2cc3c(cc2c(=O)n1Cc1ccc(C(=O)NCCc2ccc(OC)c(OC)c2)cc1)OCO3	none (no result: PLK1 PBD block)
CCC1(C)NC(C(=O)O)Cc2c1[nH]c1ccccc21 (stereo not drawn)	G9a inh inconclusive
CC(C)(C)c1cn(-c2ccccc2)c(=S)[nH]1	BAZ2B inh inconclusive, G9a inh 7.9µM, JMJD2A Tudor inh 22µM
CN(CCc1ccccn1)S(=O)(=O)c1ccc(F)cc1	BAZ2B inh 45µM, G9a inh 7.1µM, HP1b chromo inh 28µM, JMJD2A Tudor inh 5.6µM
CCOC(=O)c1c(N/N=C/c2cccnc2)n[nH]c1C	G9a inh 71µM
C/C(=N\Nc1cccc(C(=O)O)c1)c1cc2ccccc2o1	BAZ2B inh inconclusive, G9a inh 50.1µM, JMJD2A Tudor inh inconclusive
O=C(NCCN1CCOCC1)C1(C(F)(F)F)C/C(=C/CCO)CCCO1 (stereo not drawn)	none (no result: BAZ2B inh, G9a inh, PLK1 PBD block)
CCN(CC)S(=O)(=O)c1ccc(C(=O)NCCSc2c(-c3ccc(OC)cc3)[nH]c3ccccc23)cc1	none (no result: PLK1 PBD block)
Nc1nc(SCc2cccnc2)c2ncn(C3OC(CO)C(O)C3O)c2n1 (stereo not drawn)	none (no result: BAZ2B inh, G9a inh)
CCOc1cc(/C=N\NC(=O)C2C(=O)NCC2c2ccccc2)ccc1OC (stereo not drawn)	none
Cc1ccc(Cl)cc1NC(=O)CSC(N)=O	VDR inhibitor 45µM, PLK1 PBD block inconclusive
COc1cc(/C=C2\SC(c3ccc(C)cc3)=NC2=O)cc(OC)c1OC	G9a inh 1µM, HP1b chromo inh inconclusive, VDR inhibitor inconclusive, JMJD2A Tudor inh 56µM
O=C1C=CC2(C=C1)O[C@H](Cc1ccccc1)[C@@H](Cc1ccccc1)O2	VDR inhibitor 14.1µM, PLK1 PBD block 9.47µM (no result: BAZ2B inh, G9a inh)
CCOc1cc(/C=C(/C#N)C(=O)Nc2ccc(O)cc2)cc(Br)c1O	G9a inh 50.1µM
CCOC(=O)C1(Cc2cccc(Cl)c2)CCCN(C(=O)c2cc(C(C)C)nn2C)C1 (stereo not drawn)	none (no result: G9a inh)
CCc1ccccc1NC(=O)Nc1cccs1	G9a inh 50µM
O=c1cnc2cnc(N3CCNCC3)nc2n1Cc1ccc(F)cc1	none (no result: BAZ2B inh, HP1b chromo inh, PLK1 PBD block, JMJD2A Tudor inh)
O=C(CC(c1ccccc1)C1CCCCC1=O)c1ccco1 (stereo not drawn)	none
Cc1ccc(NCN2C(=O)C3C4C=CC(C4)C3C2=O)cc1 (stereo not drawn)	VDR inhibitor inconclusive, PLK1 PBD block 3.4µM, JMJD2A Tudor inh 18µM
CC1CCN(C(=O)CSc2nnc(CSc3ncccn3)n2C)CC1	G9a inh inconclusive
O=C(O)CSc1nc2ccccc2nc1Cc1ccccc1F	PLK1 PBD block inconclusive
O=C(CNCCCO)Nc1cc(C(F)(F)F)cc(NC(=O)CNCCCO)c1Cl	G9a inh 11µM
COc1ccc(OC)c(Nc2nc(-c3sc(C)nc3C)cs2)c1	BAZ2B inh 32µM, G9a inh 50µM, HP1b chromo inh inconclusive, JMJD2A Tudor inh 40µM
Cc1cc(C)c2nc(N3C(=O)C(O)=C(C(=O)c4ccco4)C3c3ccco3)sc2c1 (stereo not drawn)	BAZ2B inh 45µM, G9a inh inconclusive, VDR inhibitor inconclusive, PLK1 PBD block 11µM, JMJD2A Tudor inh 50µM
Cn1c(=O)cnc2cnc(OCc3ccccc3)nc21	none (no result: BAZ2B inh, HP1b chromo inh, PLK1 PBD block, JMJD2A Tudor inh)
Cc1cc2oc(C(=O)Nc3c(C(=O)Nc4ccccc4)oc4ccccc34)cc(=O)c2cc1C	none (no result: PLK1 PBD block)
N#C/C(=C\c1c[nH]c2ccccc12)C(=O)c1ccc(O)c(O)c1	G9a inh 18µM, VDR inhibitor inconclusive (no result: BAZ2B inh, HP1b chromo inh, PLK1 PBD block, JMJD2A Tudor inh)
O=C1CC(c2ccccc2)n2nc(NC(=O)c3ccccn3)nc2N1 (stereo not drawn)	JMJD2A Tudor inh 7.94µM
CCOC(=O)C1(C)C=C(Nc2ccc(O)cc2)C(=O)N1c1ccc(O)cc1 (stereo not drawn)	BAZ2B inh 50µM, G9a inh 8.9µM, JMJD2A Tudor inh inconclusive
CC(=O)Nc1cccc(NC(=O)CSc2ccc(-c3sc(-c4ccccc4)nc3C)nn2)c1	none (no result: PLK1 PBD block)
